{"source": "PubChem BioAssay (NCATS)", "note": "Inconclusive results are not listed. Values without a mark were called inactive. Calls follow the shape of the dose curve; as a rule, active = well fitted curve in either direction with a large enough effect (not every such curve was filed as active); inconclusive = small, poorly fitted or top-dose-only effect, or another doubt; inactive = flat fitted curve, though single readings scatter. % is scaled to controls: 0 for no effect and ±100 for the full control effect."}
{"assay": "AP1 Signaling Pathway (AID 357);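 also: ME-180 reporter cells stimulated with EGF at its EC50 level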", "conditions": "ME-180 AP-1-bla reporter, EGF-induced, beta-lactamase ratio, 5 h; at 7.69 µM (top of the series) unless noted", "description": "(§1) NCGC Assay Overview: Activator protein-1 (AP-1), a transcription factor, plays an important role in tumor genesis by regulating genes involved in cell proliferation, differentiation, apoptosis, and angiogenesis. AP-1 activity is induced by a complex network of signaling pathways that involves extracellular signals, such as growth factors. The AP-1 protein complex formed from c-Fos and c-Jun binding to the AP-1 response element results in transcriptional activation of genes containing such elements within their promoter. Low molecular weight molecules have been discovered and developed to modulate various components of these signaling pathways, for example, MAP kinase inhibitors. However, many points of pathway modulation remain untested due to the lack of chemical probes making this signaling locus of general interest. Using a beta-lactamase reporter-gene under control of the AP-1 response element, a cell-based assay [CellSensor(TM) AP-1-bla ME-180 developed by Invitrogen Corp.] was used to measure EGF-induced signaling. Library compounds were measured for their ability to modulate positively or negatively the action of EC50 EGF on reporter gene activity. Compounds were screened in a titration series in 1536-well format. Positive and negative modulators were identified based on the AC50 values derived from the screening data.\n(§2) NCGC Assay Protocol Summary: 2500 cells/5uL in Opti-MEM medium containing 0.5% dialyzed FBS, 0.1 mM NEAA, 1 mM sodium pyruvate and 10 mM HEPES was dispensed into 1536-well plates and cells were cultured at 37 degrees Celsius overnight. […] After centrifugation at 1000 rpm for 2 seconds the plates were incubated at 37 degrees Celsius for 5 hours. 1 uL of CCF4-dye mixture was added to each well. After incubated at room temperature for 2.5 hours the plates were measured on an EnVision plate reader at Excitation 405nm, Emission1=460nm and Emission 2=530nm. The %Activity was determined from the ratio of 460nm/530nm."}
{"smiles": "CN(C)c1ncc2nc(CCc3ccccc3)c(=O)n(C3CC3)c2n1", "activity change, negative = inhibition": "1.45%"}
{"smiles": "Oc1cc2c(c(Cl)c1O)CCNC[C@H]2c1ccccc1", "activity change, negative = inhibition": "-21% [at 38 µM]"}
{"smiles": "O=C(c1ccco1)N1CCC2(CC1)CN(c1ncccn1)C2", "activity change, negative = inhibition": "-3.83%"}
{"smiles": "CN1CCN(c2ncc3ncc(=O)n(CCc4ccccc4)c3n2)CC1", "activity change, negative = inhibition": "-5.68%"}
{"smiles": "COc1cccc(-c2nc(NCCNC(C)=O)c3ccccc3n2)c1", "activity change, negative = inhibition": "-4.33%"}
{"smiles": "COc1cccc(Cn2c(=O)c(-c3ccccc3)nc3cnc(OC)nc32)c1", "activity change, negative = inhibition": "-11.6%"}
{"smiles": "CN(C)Cc1ccccc1-c1nccc(NCc2cccs2)n1", "activity change, negative = inhibition": "3.22%"}
{"smiles": "CC(C)(O/N=C(\\C(=O)N[C@@H]1C(=O)N2C(C(=O)[O-])=C(C[n+]3ccccc3)CS[C@@H]12)c1csc(N)n1)C(=O)O", "activity change, negative = inhibition": "8.59% [at 17.2 µM]"}
{"smiles": "O=C(c1cnccn1)N1CCC2(CC1)CN(C(c1ccccc1)c1ccccc1)C2", "activity change, negative = inhibition": "-2%"}
{"smiles": "COc1ccc(C(=O)N2CCC3(CCCN(C(=O)NC(C)C)C3)CC2)cc1", "activity change, negative = inhibition": "-3.27%"}
{"smiles": "COc1ccc(NC(=O)N2CC[C@@]3(CCCN(C(=O)c4ccco4)C3)C2)cc1", "activity change, negative = inhibition": "-13.2%"}
{"smiles": "COc1cccc(Cn2c(=O)c(-c3ccccc3)nc3cnc(N(C)C)nc32)c1", "activity change, negative = inhibition": "8.64%"}
{"smiles": "O=C(Nc1ccccc1)N1CCCC2(CCN(C(=O)c3csnn3)CC2)C1", "activity change, negative = inhibition": "-9.89%"}
{"smiles": "COc1ccccc1CNc1ccnc(-c2ccccc2CN(C)C)n1", "activity change, negative = inhibition": "-7.71%"}
{"smiles": "O=C(c1cc(C(F)(F)F)cc(C(F)(F)F)c1)N1CCC2(CC1)CCN(c1ncccn1)CC2", "activity change, negative = inhibition": "-11.6%"}
{"smiles": "Cn1cc(-c2nc3cnc(Oc4ccccc4)nc3n(Cc3cccs3)c2=O)c2ccccc21", "activity change, negative = inhibition": "7.68%"}
{"smiles": "CS(=O)(=O)N1CCC2(CC1)CN(C(=O)Nc1cccc(F)c1)C2", "activity change, negative = inhibition": "0.393%"}
{"smiles": "COc1ncc2nc(-c3cn(C)c4ccccc34)c(=O)n(-c3ccccc3)c2n1", "activity change, negative = inhibition": "-0.341%"}
{"smiles": "COc1ccccc1CN1CCCC2(CCN(C(=O)c3cc(C(F)(F)F)cc(C(F)(F)F)c3)CC2)C1", "activity change, negative = inhibition": "16.7%"}
{"smiles": "CN1CC[C@@]2(CCCN(C(=O)c3cccn3C)C2)C1", "activity change, negative = inhibition": "0.737%"}
{"smiles": "COc1ncc2nc(C)c(=O)n(CCc3ccccc3)c2n1", "activity change, negative = inhibition": "-1.51%"}
{"smiles": "O=C(Nc1ccccc1)N1CCCC2(CCN(C(=O)c3cnccn3)CC2)C1", "activity change, negative = inhibition": "4.4%"}
{"smiles": "CS(=O)(=O)Nc1cccc(-c2nccc(Nc3ccc(F)cc3)n2)c1", "activity change, negative = inhibition": "-12.6%"}
{"smiles": "Nc1nc2n[nH]nc2c(=O)[nH]1", "activity change, negative = inhibition": "-1.23% [at 17.2 µM]"}
{"smiles": "COc1cccc(-c2cncnc2NCc2cccc(C)c2)c1", "activity change, negative = inhibition": "-11.8%"}
{"smiles": "COc1ccc(CNc2nc(-c3cccc(C#N)c3)nc3ccccc23)c(OC)c1", "activity change, negative = inhibition": "-19.2%"}
{"smiles": "COc1ccc(-c2nc3cnc(N(C)C)nc3n(C3CC3)c2=O)cc1", "activity change, negative = inhibition": "-0.159%"}
{"smiles": "c1ccc(CNc2cc(-c3ccoc3)ncn2)cc1", "activity change, negative = inhibition": "-7.43%"}
{"smiles": "CC(C)CN1CC[C@@]2(CCCN(C(=O)c3ccco3)C2)C1", "activity change, negative = inhibition": "-7.86%"}
{"smiles": "Cc1noc(C)c1-c1cncnc1-n1ccnc1", "activity change, negative = inhibition": "0.604%"}
{"smiles": "O=C(Nc1ccccc1)N1CC[C@@]2(CCCN(C(=O)c3csnn3)C2)C1", "activity change, negative = inhibition": "-13.6%"}
{"smiles": "CS(=O)(=O)N1CCC2(CC1)CN(c1ncccn1)C2", "activity change, negative = inhibition": "-16%"}
{"smiles": "COc1cccc(Cn2c(=O)cnc3cnc(Oc4cccc(Cl)c4)nc32)c1", "activity change, negative = inhibition": "-19.7%"}
{"smiles": "O=C(c1ccncc1)N1CCC[C@@]2(CCN(c3ccncc3)C2)C1", "activity change, negative = inhibition": "-13.7%"}
{"smiles": "N#Cc1cccc(-c2nc(Nc3ccncc3)c3ccccc3n2)c1", "activity change, negative = inhibition": "-0.676%"}
{"smiles": "COc1cccc(Cn2c(=O)c(CCc3ccccc3)nc3cnc(N4CCOCC4)nc32)c1", "activity change, negative = inhibition": "0.275%"}
{"assay": "AP1 Signaling Pathway (AID 357);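 also: ME-180 reporter cells stimulated with EGF at its EC50 level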", "conditions": "ME-180 AP-1-bla reporter, EGF-induced, beta-lactamase ratio, 5 h; at 17.2 µM (top of the series)", "description": "as §1, §2", "units": {"activity change, negative = inhibition": "%"}}
{"smiles": "CC(=O)OCC1=C(C(=O)O)N2C(=O)[C@@H](NC(=O)CSc3ccncc3)[C@@H]2SC1", "activity change, negative = inhibition": 9.51}
{"smiles": "CC(=O)O[C@@H](C)C[N+](C)(C)C", "activity change, negative = inhibition": 20.9}
{"assay": "AP1 Signaling Pathway (AID 357);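 also: ME-180 reporter cells stimulated with EGF at its EC50 level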", "conditions": "ME-180 AP-1-bla reporter, EGF-induced, beta-lactamase ratio, 5 h; at 38 µM (top of the series)", "description": "as §1, §2", "units": {"activity change, negative = inhibition": "%"}}
{"smiles": "CC(=O)OCC1=C(C(=O)O)N2C(=O)[C@@H](NC(=O)CSc3ccncc3)[C@@H]2SC1", "activity change, negative = inhibition": 11}
{"smiles": "CC(=O)O[C@@H](C)C[N+](C)(C)C", "activity change, negative = inhibition": 13.8}
